# Source: PubChem
# LAP4 TOR yeast: yeast TOR pathway LAP4-GFP modulation; S. cerevisiae LAP4-GFP multiplex, flow cytometry GFP, 3 h; median GFP as percent of DMSO wells; GFP response vs DMSO, % at 10 µM; 320,000 compounds, 0.34% hits;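 active means GFP response vs DMSO above a set limit, about the screen mean plus 3 SD, cut at about 150% in these data; inconclusive means under 70 cell events counted for the yeast strain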
# AGP1 TOR yeast: alters AGP1-GFP fluorescence in TOR pathway yeast screen; S. cerevisiae AGP1-GFP multiplex flow cytometry, 3 h; GFP as percent of DMSO wells; GFP response vs DMSO, % at 10 µM; 320,000 compounds, 0.02% hits;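 active means GFP response relative to DMSO above a set limit, near screen average plus 3 SD, cut at about 150% in these data; inconclusive means fewer than 70 cells counted for the yeast strain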;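 further: median GFP channel fluorescence of the gated AGP1 strain per well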
# RPL19A TOR yeast: modulators of TOR pathway RPL19A-GFP in S. cerevisiae | percent response vs DMSO, % at 10 µM | S. cerevisiae RPL19A-GFP strain, flow cytometry, 3 h; hits give low values | 330,000 compounds, 0.3% hits;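 active means percent response vs DMSO below 50%; inconclusive means fewer than 70 events counted for the yeast strain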;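 further: median channel GFP fluorescence of the barcoded RPL19A-GFP strain; ratio of sample median GFP to plate DMSO average so 100% = DMSO; lower means less RPL19A-GFP as with rapamycin TOR inhibition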
# Myeloid diff 2: myeloid differentiation induction. ER-HoxA9 myeloid progenitors, lysozyme-GFP differentiation, flow cytometry. calls only at 10 µM. 360,000 compounds, 1% hits;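 active means normalized GFP-positive differentiation at or above the plate's own cutoff, the solvent-only control mean plus 3 SD; inconclusive means no clear call, values can overlap the other calls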;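 further: cells exposed to compound for four days before flow analysis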
# MEP2 TOR yeast: yeast TOR pathway MEP2-GFP modulation; S. cerevisiae MEP2-GFP strain, flow cytometry GFP, 3 h; 100% = DMSO control level; GFP response vs DMSO, % at 10 µM; 330,000 compounds, 0.51% hits;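 active means GFP response versus DMSO above a set limit, roughly screen mean plus 3 SD, cut at about 180% in these data; inconclusive means fewer than 70 cells counted for a yeast strain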;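 further: median GFP fluorescence of the barcode-gated MEP2-GFP cells per well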
# CIT2 TOR yeast: yeast TOR pathway CIT2-GFP modulation | GFP response vs DMSO, % at 10 µM | 320,000 compounds, 0.065% hits | S. cerevisiae CIT2-GFP strain, flow cytometry, 3 h; 100 means same as DMSO wells | AID 2029;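 active means GFP response relative to DMSO above a set limit, near the screen mean plus 3 SD, cut at about 150% in these data; inconclusive means Fewer than 70 cells measured for a yeast strain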;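 further: ratio of well median GFP fluorescence to mean of DMSO wells on the plate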
# LAP4-GFP pick2: reconfirmed LAP4-GFP TOR pathway modulator in yeast | shares compounds with LAP4 TOR yeast | S. cerevisiae LAP4-GFP strain, flow cytometry GFP, 3 h | GFP response vs DMSO, % at 10 µM | 590 compounds, 20% hits;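 active means GFP signal as percent of the solvent control above about 150%, meaning raised reporter expression, limit read from the data; inconclusive means fewer than 70 cells counted in the well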;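 further: ratio of well median GFP fluorescence to plate DMSO mean so 100% = DMSO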
# MEP2-GFP pick2: yeast MEP2-GFP modulation, second cherry pick | shares compounds with LAP4 TOR yeast | 590 compounds, 10% hits | GFP response vs DMSO, % at 10 µM | S. cerevisiae MEP2-GFP strain, flow cytometry GFP, 3 h;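 active means GFP signal above 150% of the solvent control wells, that is a rise of more than half; inconclusive means fewer than 70 yeast cells counted in the well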;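 further: median channel GFP fluorescence of all gated yeast cells per well; ratio of median GFP to plate DMSO average so 100% = DMSO level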
# RPL19A-GFP pick2: reconfirmed modulator of RPL19A-GFP TOR reporter in yeast. S. cerevisiae RPL19A-GFP strain, flow cytometry GFP, 3 h; hits give low values; 100% means same as DMSO wells. 590 compounds, 3% hits. GFP response vs DMSO, % at 10 µM. shares compounds with LAP4 TOR yeast. AID 2623;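 active means under 65% GFP response relative to DMSO; inconclusive means yeast strain with under 70 measured events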;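 further: median GFP channel fluorescence per well over the all cells gate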
# CIT2 GFP CP2: second confirmation of modulators of TOR reporter CIT2-GFP in yeast; shares compounds with LAP4 TOR yeast; S. cerevisiae CIT2-GFP strain, flow cytometry GFP, 3 h; DMSO control wells read 100%; GFP response vs DMSO, % at 10 µM; 590 compounds, 8% hits; AID 2624;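 active means GFP response vs DMSO above about 150%, limit read from the data; inconclusive means fewer than 70 events counted for a yeast strain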;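 further: median green fluorescence per well over all gated yeast cells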
# AGP1-GFP pick2: second confirmation of modulators of TOR reporter AGP1-GFP in yeast | shares compounds with LAP4 TOR yeast | S. cerevisiae AGP1-GFP strain, flow cytometry GFP, 3 h | percent response vs DMSO, % at 10 µM | 590 tested, under 10 active;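 active means over 150 percent of DMSO response; inconclusive means yeast strain measured with under 70 events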;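 further: median GFP channel fluorescence over all cells without mother daughter split; sample median GFP divided by mean DMSO control so 100% equals DMSO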
# Yeast autofluor: yeast s288c autofluorescence artifact, counter-screen; shares compounds with LAP4 TOR yeast; S. cerevisiae s288c, 520 nm autofluorescence, flow cytometry, 3 h; hits give high values; zero means same as solvent-only cells; fluorescence change (kMESF span) at 33 µM; 610 tested, under 10 active;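 active means fluorescence span over the dose series, or activity score, above about 33, limit read from the data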
# Yeast autofl DR: counter-screen for autofluorescence of TOR hits in yeast s288c. shares compounds with LAP4 TOR yeast. S. cerevisiae s288c parental, compound autofluorescence, flow cytometry, 3 h. fluorescence change (span) at 33 µM. 110 tested, under 10 active. AID 488829;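 active means fluorescence change span, or the activity score built from it, above 25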
# TORC1 bypass: wildtype yeast growth loss with TORC1 bypass cells unaffected | growth rating (0-3) at 30 µM | AID 504456 | S. cerevisiae BY4741 spot growth rating, 48-72 h; hits give low values | 120 tested, under 10 active | shares compounds with LAP4 TOR yeast;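 active means growth rating at most 1 for wild type yeast while the TORC1 bypass strain still grows fully, rated 3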
# Active calls of the source: *; i = inactive; ? = inconclusive; · = no result shown; ! = a repeat was not active. Shown are actives, neighbours in structure and some others; about 1.8% of the full set was active somewhere.
SMILES,LAP4 TOR yeast,AGP1 TOR yeast,RPL19A TOR yeast,Myeloid diff 2,MEP2 TOR yeast,CIT2 TOR yeast,Yeast autofluor,others
O=C(c1ccccn1)c1conc1C(=O)c1ccc(Br)cc1,331*,103,112,i,281*,192*,2.4,
CCO[C@H]1OC(C(=O)N2CCOCC2)=C[C@@H](c2cn(C(C)=O)c3ccccc23)[C@@H]1CCCO,223*,120,74,i,507*,111,·,LAP4-GFP pick2=99;MEP2-GFP pick2=96;RPL19A-GFP pick2=100;CIT2 GFP CP2=103;AGP1-GFP pick2=100
COc1cc(/C=C/C(=O)N2CCN(C)CC2)cc(S(=O)(=O)N2CCc3ccccc32)c1OC,91,26,62,i,125,99,·,LAP4-GFP pick2=103;MEP2-GFP pick2=100;RPL19A-GFP pick2=100;CIT2 GFP CP2=98;AGP1-GFP pick2=100
CC(/C=C/c1ccc(N(C)C)cc1)=N\N=C1\NC(=O)CC(C(=O)Nc2ccccc2)S1 (stereo unspecified),?,?,?,i,?,?,·,
Cc1ccc(S(=O)(=O)/N=C(\Sc2ccccc2)c2ccccc2)cc1,174*,104,89,i,96,80,0,
CSc1nnc(-c2cc3c(s2)-c2ccccc2CC3)o1,151*,69,96,i,100,91,·,LAP4-GFP pick2=101;MEP2-GFP pick2=100;RPL19A-GFP pick2=102;CIT2 GFP CP2=95;AGP1-GFP pick2=91
O=C1N(c2ccccc2C(F)(F)F)O[C@@]1(c1ccccc1)C1CCCCC1,105,56,95,i,103,85,0,LAP4-GFP pick2=108;MEP2-GFP pick2=97;RPL19A-GFP pick2=105;CIT2 GFP CP2=114;AGP1-GFP pick2=97
CCCn1c(=O)c(C(=O)NC(C)c2ccccc2)c(O)c2ccccc21 (stereo unspecified),98,105,109,i,102,100,·,
CCCCCn1c(=O)c(C(=O)OCC)c(O)c2ccccc21,108,104,98,i,105,81,·,
COC(=O)/C(=C(/F)SCC(C)=O)C(F)(F)F,128,101,96,·,93,95,·,
O=C(c1cc(O)c(O)c([N+](=O)[O-])c1)c1ccccc1F,151*,83,91,i,99,78,·,LAP4-GFP pick2=125;MEP2-GFP pick2=119;RPL19A-GFP pick2=90;CIT2 GFP CP2=108;AGP1-GFP pick2=106
Cc1ccc(NC(=O)c2ccc(Cl)c(N3C(=O)C=CC3=O)c2)cc1,129,61,50*,i,95,69,1.4,Yeast autofl DR=1.3;TORC1 bypass=3
O=C(Oc1ccnc2cc(Cl)ccc12)N1CCCCCC1,135,185*,88,i,422*,79,0.2,Yeast autofl DR=0.26;TORC1 bypass=3
CCOc1cc([N+](=O)[O-])cc(/C=C2/NC(=O)N(Cc3ccccc3F)C2=O)c1O,103,109,116,i,112,106,·,
Cc1ccc(S(=O)(=O)Nc2c(O)c3ccccc3oc2=O)cc1,94,100,104,i,103,103,·,
Cc1cc2ccccn2c1C(=O)c1ccc([N+](=O)[O-])o1,218*,97,84,·,101,121,18,
O=C(Cc1c[nH]c2ccccc12)N1CCN(S(=O)(=O)c2ccc(Cl)cc2)CC1,·,·,·,i,·,·,·,
O=c1oc2cc(Oc3c([N+](=O)[O-])cc(C(F)(F)F)cc3[N+](=O)[O-])ccc2c2c1CCCC2,294*,86,70,i,91,76,0,
CCN1CN=C(NS(=O)(=O)c2ccc(C)cc2)NC1,107,109,102,i,103,102,·,
Cc1ccc(CC(CC(=O)O)C(=O)NCC23CC4CC(CC(C4)C2)C3)cc1 (stereo unspecified),109,106,102,i,114,102,·,
CCC(NC(=O)CNC(=O)CNC(=O)c1ccc(Cl)cc1Cl)c1ccc(C)cc1 (stereo unspecified),96,103,105,i,104,103,·,
CC(=O)c1ccc(N=c2scc(C)n2C(C)C)cc1,90,88,92,i,96,95,·,
COc1ccc([C@]2(C(C)C)ON(c3ccccc3C(F)(F)F)C2=O)cc1,107,94,96,i,95,92,-0.1,LAP4-GFP pick2=114;MEP2-GFP pick2=106;RPL19A-GFP pick2=101;CIT2 GFP CP2=114;AGP1-GFP pick2=108
O=C(NC(C(=O)N/N=C/c1cccc2ccccc12)c1n[nH]c(=O)c2ccccc12)c1ccccc1 (stereo unspecified),108,103,99,i,101,108,·,
CCOC(=O)Cn1cc(/C=N/N2C(=O)C3C4C=CC(C4)C3C2=O)c2ccccc21 (stereo unspecified),96,97,97,i,98,101,·,
SMILES,LAP4 TOR yeast,AGP1 TOR yeast,RPL19A TOR yeast,Myeloid diff 2,MEP2 TOR yeast,CIT2 TOR yeast,Yeast autofluor,others
O=C(c1ccc(CSc2nc3ccncc3[nH]2)cc1)N1CCCCC1,103,104,99,i,109,103,·,
N#Cc1ccc(N=c2ssnc2Cl)cc1,158*!,87,94,i,92,102,1.4,LAP4-GFP pick2=125;MEP2-GFP pick2=115;RPL19A-GFP pick2=96;CIT2 GFP CP2=123;AGP1-GFP pick2=96
CCCCC(CC)CN=C(N)NC(N)=NCCCCCCN=C(N)NC(N)=NCC(CC)CCCC (stereo unspecified),160*,85,95,?,104,60,·,LAP4-GFP pick2=126;MEP2-GFP pick2=148;RPL19A-GFP pick2=99;CIT2 GFP CP2=78;AGP1-GFP pick2=106
CCC(=O)Nc1ccc(NC(=O)c2cc3ccccc3o2)c(OC)c1,101,110,102,i,99,104,0.1,
CCOC(=O)C1(CCOC)CCN(Cc2nc(-c3cccs3)oc2C)CC1,95,100,99,i,94,102,·,
COc1ccc(C2C([N+](=O)[O-])=C(C)N(C)C(=O)N2C)cc1OC (stereo unspecified),102,100,96,i,91,97,·,
Cc1ccc2c(c1)nnn2C1CCN(S(=O)(=O)c2ccc(C(=O)N(C)C3CCCCC3)cc2)CC1,103,29,64,i,134,104,·,LAP4-GFP pick2=96;MEP2-GFP pick2=94;RPL19A-GFP pick2=100;CIT2 GFP CP2=108;AGP1-GFP pick2=99
